# ADAM17 inh: ADAM17 inhibition, QFRET primary screen. P78536. recombinant ADAM17, EDANS/DABCYL FRET peptide cleavage. inhibition, % at 6.95 µM. 0.83% of 370,000 active;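 active = inhibition above the mean of compounds lying between control limits plus 3 SD, set per campaign, cut at about 8.5% in these data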;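 also: 0% = DMSO-only wells as the low control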
# PLC-gamma1 inh: inhibitors of human phospholipase C gamma1; purified PLC-gamma1, fluorogenic substrate, fluorescence; inhibition, % at 12.2 µM; 0.84% of 370,000 active; AID 720700; in the data active = inhibition above about 9.5%
# PLCb3 inh: blocks human PLC-beta3 enzyme activity; Q01970; Purified PLC-beta3, fluorogenic substrate, fluorescence; inhibition, % at 12.2 µM; 0.18% of 370,000 active; in the data active = inhibition above about 11%;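 also: 0% = median of compound wells on plate and 100% = full blocker control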
# KLK7 zymogen act: activates the human kallikrein-7 zymogen; P49862; activation, % at 7 µM; purified proKLK7, EDANS-DABCYL substrate fluorescence; 100% is mature enzyme control, 0% vehicle; 0.9% of 370,000 active;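 active = activation above the mean of all tested compounds plus 3 SD, computed per campaign excluding outliers beyond control limits, cut at about 13% in these data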
# ADAM10 inh: inhibits human ADAM10 | O14672 | recombinant ADAM10, EDANS/DABCYL FRET peptide cleavage, 3 h | inhibition, % at 7 µM | 0.62% of 370,000 active | AID 720582;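 active = inhibition above a per-campaign cutoff equal to the mean of compounds falling between control-based bounds plus 3 SD, cut at about 20% in these data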;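 also: 0% = DMSO wells while the 100% control is not disclosed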
# proKLK7 act conf: confirmation of human kallikrein-7 zymogen activators; shares compounds with KLK7 zymogen act; purified proKLK7, EDANS-DABCYL substrate fluorescence; scaled: vehicle 0, mature enzyme 100; activation, % at 7 µM; 68% of 3,200 active; AID 686949;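 active = activation, as change over the incubation, above the mean of all tested compounds plus 3 SD, cut at about 13% in these data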
# EDANS-DABCYL int: fluorescence interference counter-screen for KLK7 activators; shares compounds with KLK7 zymogen act; EDANS-DABCYL substrate fluorescence interference, no enzyme, 4 h; solvent 0%, active enzyme control 100%; activation, % at 7 µM; 80% of 3,200 active; AID 686952;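 active = activation above the all-compound mean plus 3 SD, ignoring values outside control-based bounds, cut at about 4.8% in these data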;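 also: value is the 4 h activation minus the activation read at time zero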
# EDANS interf: optically interferes with EDANS-DABCYL fluorescence, kallikrein-7 activator counter-screen; EDANS-DABCYL peptide fluorescence interference, no enzyme; shares compounds with KLK7 zymogen act; EC50, µM; 20% of 250 active;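 active = compounds that raise the fluorescence signal in this interference counterscreen, with EC50 at or below 10 µM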;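 also: intact quenched peptide substrate alone read at 355 nm excitation and 520 nm emission; signal is fluorescence gain from T0 to T4 after four hours at room temperature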
# * hit, by the source's call; i = inactive; nt = no result given. Compounds with a hit are over-represented: about 2.9% of the library has one in this group of screens.
SMILES,ADAM17 inh,PLC-gamma1 inh,PLCb3 inh,KLK7 zymogen act,ADAM10 inh,proKLK7 act conf,EDANS-DABCYL int,others
Cc1cccc(C)c1NC(=O)COC(=O)CCc1ccc(S(=O)(=O)N2CCCCC2)cc1,3,5,4,0,2,nt,nt,
Cc1c(CCC(=O)NCCCN2CCCC2=O)c(=O)oc2cc(O)ccc12,i,i,i,73*,i,65*,84*,
CCOC(=O)C1=C(C)NC2=C(C(=O)CCC2)C1c1cccs1 (stereo not given),-28,-68,-93,3,-86,nt,nt,
C=CCn1c2ccccc2n2nc(C)c(=O)nc12,-57,-285,-363,4,-248,nt,nt,
COc1ccccc1NC(=O)COC(=O)COc1cccc2c1OC(C)(C)C2,0,-1,-4,1,-7,nt,nt,
CCOCCCn1c(=N)c(C(N)=S)cc2c(=O)n3cccc(C)c3nc21,-246,-264,-306,29*,i,2,3,
COC(=O)C1CN(Cc2cn(CCC3OCCO3)nn2)CCS(=O)(=O)N1Cc1ccc(Cl)cc1 (stereo not given),-1,2,0,0,-8,nt,nt,
C=CCN1[C@@H](Cc2ccccc2)COc2cccc(N3CCCC3)c2S1(=O)=O,-10,-1,-7,0,-10,nt,nt,
Cc1cc2cc3c(cc2n2c(SCC(=O)Nc4nc(-c5ccccc5)cs4)nnc12)OCO3,-10,-19,-32,nt,-16,nt,nt,
Cc1nc2sc(C(=O)NCc3nccs3)c(N)c2c(C)c1Cl,-6,-117,-159,84*,-26,63*,68*,
CC(=O)N1CCC2(CC1)CC(=O)c1cc(OCC(=O)N3CCCC3)ccc1O2,-369,i,i,40*,i,53*,55*,
Cc1ccc2nc(NCC(=O)O)nc(-c3ccccc3)c2c1,-167,i,i,14*,i,28*,15*,EDANS interf=>70
O=C(c1ccc(F)cc1F)N(Cc1ccccn1)CC1CCCO1 (stereo not given),3,0,0,1,3,nt,nt,
O=C(Nc1ccc(Cl)cc1)C1Cc2c(-c3cccc(F)c3)ccnc2O1 (stereo not given),7,6,6,2,10,nt,nt,
CCOc1ccc(NC(=O)c2ccc(NC(=O)c3cn4c5c(c(N6CCN(C)CC6)c(F)cc5c3=O)OCC4C)cc2)cc1 (stereo not given),-47,-222,-206,43*,-205,10,8.4*,
Cc1ccc(NC(=O)CSCC(=O)N(CCC(C)C)c2c(N)n(Cc3ccccc3)c(=O)[nH]c2=O)cc1,-2,-3,-5,0,-4,nt,nt,
Cn1c(SCc2ccccn2)nnc1-c1cnccn1,-2,3,-2,-1,-3,nt,nt,
S=c1[nH]nc(-c2cc3c(s2)-c2ccccc2CC3)o1,i,i,i,39*,i,70*,70*,
CCN1CCN(C(=O)c2cc(-c3ccco3)nc3ccccc23)CC1,i,i,i,84*,i,72*,72*,
Cn1c(=O)cc(OCC(=O)N2CCN(c3ccccc3Cl)CC2)c2ccccc21,-4,1,5,0,-2,nt,nt,
Cc1cc(C)c(NC(=O)c2cn3c4c(c(N5CCN(C)CC5)c(F)cc4c2=O)OCC3C)c(C)c1 (stereo not given),-84,-113,-157,2,-335,nt,nt,
CCC(SC1=N/C(=C/c2ccccc2OC)C(=O)N1c1ccccc1)C(=O)Nc1cc(C)on1 (stereo not given),4,-33,-36,39*,12,-9,-6,
Cc1cc(N2CCCC2)nc2ccc(NC(=S)NCCCOC(C)C)cc12,-195,-215,-218,16*,i,14*,12*,EDANS interf=>70
CCOC(=O)N1CCN(C(=O)c2cccn3c(=O)c4sccc4nc23)CC1,-482,i,i,73*,i,63*,69*,
COc1ccc(/C=N/NC(=O)c2cc(-c3ccccc3)nc3ccccc23)c(OC)c1,-10,-133,-195,275*,4,171*,220*,
SMILES,ADAM17 inh,PLC-gamma1 inh,PLCb3 inh,KLK7 zymogen act,ADAM10 inh,proKLK7 act conf,EDANS-DABCYL int,others
O=C1N[C@@H](c2ccccc2)COC(=O)[C@@H](Cc2ccc(F)cc2)CC/C=C/C[C@H]1CC(=O)N(CCO)Cc1ccccc1,2,0,-2,0,4,nt,nt,
CC1(C(=O)NCc2cccs2)Cc2c(-c3ccccc3)ccnc2O1 (stereo not given),1,2,0,0,-6,nt,nt,
Cc1ccc(C2OC34CCCCCC3C(C#N)(C(=N)O4)C2(C#N)C#N)cc1 (stereo not given),-309,-294,-306,16*,i,29*,34*,
CSc1ccc(/C=C/C(=O)c2ccc(O)cc2)cc1,-3,-195,-203,28*,-11,2,2,
C=CCNc1nc(NCc2ccccc2)c(C#N)c2c1CN(C)CC2,i,i,i,14*,i,20*,15*,EDANS interf=i
CC(=O)NS(=O)(=O)c1ccc(N=NN2CCCCCC2)cc1,0,2,6,0,6,nt,nt,
NC1=C(Cl)C(=O)c2ccccc2C1=O,0,5,8,-1,-12,nt,nt,
O=C1NN(c2ccc(Br)cc2)C(=O)/C1=C\c1ccc(O)cc1O,-162,-71,-87,157*,-367,181*,196*,
COc1ccccc1CNC(=O)C/C(C)=N/NC(=O)Cc1ccc(OC)c(OC)c1,-1,-1,1,0,4,nt,nt,
O=C(COC(=O)c1cc(Cl)ccc1O)NNC(=O)c1ccc([N+](=O)[O-])cc1,-9,-6,-9,99*,-34,160*,155*,
Cc1nc(N)nc(N)c1-c1ccc(Cl)c(Cl)c1,2,3,3,0,-8,nt,nt,
COc1ccccc1-c1coc2c(CN3CCC(C)CC3)c(O)ccc2c1=O,i,i,i,57*,i,64*,63*,
CCOc1ccc(-c2cc(C)n3nc(C(N)=O)cc3n2)cc1,-242,i,i,30*,i,49*,56*,
COc1ccc(N2CCN(CCNS(=O)(=O)c3cccs3)CC2)cc1,-5,-2,-2,0,-8,nt,nt,
COc1ccc(Br)cc1S(=O)(=O)NCCN1CCOCC1,5,3,4,42*,10,0,0,
CCN1Cc2nnn(Cc3ccc(C)cc3)c2-c2ccccc2S1(=O)=O,-3,-1,0,0,-2,nt,nt,
